According to PMC7862700, “An all-to-all approach to the identification of sequence-specific readers for epigenetic DNA modifications on cytosine”:

What was measured:
Experiment in all cases: DAPPL (digital affinity profiling via proximity ligation, sequencing); 10 mM Tris-HCl pH 7.5, 50 mM NaCl, 1 mM DTT, 4% glycerol, room temperature, 30 min; GST-TFs on glutathione beads, 16-mer random dsDNA library, 0.1% formaldehyde crosslink after washing; high values mean tight binding
FLI1 = target: T1, FLI1 (Homo sapiens, UniProt Q01543 1-452); conditions: protein: recombinant; tags: N-terminal GST; dsDNA, one strand shown
T1 sequence: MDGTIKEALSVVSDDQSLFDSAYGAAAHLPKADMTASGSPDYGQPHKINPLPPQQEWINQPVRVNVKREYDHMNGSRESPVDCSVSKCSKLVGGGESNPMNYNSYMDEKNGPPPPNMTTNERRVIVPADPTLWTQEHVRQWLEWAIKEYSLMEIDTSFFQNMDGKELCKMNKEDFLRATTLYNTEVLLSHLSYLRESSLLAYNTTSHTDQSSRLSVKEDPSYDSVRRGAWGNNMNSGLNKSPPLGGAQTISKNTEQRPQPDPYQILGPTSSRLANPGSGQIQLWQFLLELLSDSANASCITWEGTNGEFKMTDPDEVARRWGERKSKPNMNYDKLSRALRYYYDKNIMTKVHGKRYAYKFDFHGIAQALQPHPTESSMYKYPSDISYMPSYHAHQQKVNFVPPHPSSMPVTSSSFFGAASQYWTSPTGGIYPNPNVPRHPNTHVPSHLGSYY
Method in brief: (§1)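 Human transcription factors fused to GST were expressed in yeast, captured on glutathione beads, given DNA barcodes and pooled with a GST-only negative control. Pools were incubated with 200 nmole of a 16-mer random double-stranded DNA library in Tris/NaCl/DTT/glycerol buffer at room temperature for 30 min. They were then washed, crosslinked with 0.1% formaldehyde, proximity-ligated (BsaI/T4 ligase, 1 h, 37 °C), PCR-amplified and sequenced on an Illumina NextSeq500. Binding signal is each 6-mer's read frequency for a factor divided by its frequency for the GST control.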

ELK1 = target: T2, ELK1 (Homo sapiens, UniProt P19419 1-428); conditions: protein: recombinant; tags: N-terminal GST; dsDNA, one strand shown
T2 sequence: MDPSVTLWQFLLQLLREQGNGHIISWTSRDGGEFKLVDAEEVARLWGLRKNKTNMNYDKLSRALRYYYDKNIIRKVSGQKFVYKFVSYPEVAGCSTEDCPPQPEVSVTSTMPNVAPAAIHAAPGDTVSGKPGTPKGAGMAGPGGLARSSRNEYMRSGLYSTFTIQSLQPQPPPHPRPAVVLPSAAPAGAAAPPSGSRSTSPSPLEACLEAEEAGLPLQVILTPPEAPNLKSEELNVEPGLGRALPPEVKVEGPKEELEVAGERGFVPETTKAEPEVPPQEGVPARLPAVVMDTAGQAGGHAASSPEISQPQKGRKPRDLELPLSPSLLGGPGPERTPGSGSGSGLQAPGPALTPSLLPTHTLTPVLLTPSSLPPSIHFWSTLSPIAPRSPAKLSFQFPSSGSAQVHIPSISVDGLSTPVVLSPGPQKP
Method in brief: as §1

GABPA = target: T3, GABPA (Homo sapiens, UniProt Q06546 1-454); conditions: protein: recombinant; tags: N-terminal GST; dsDNA, one strand shown
T3 sequence: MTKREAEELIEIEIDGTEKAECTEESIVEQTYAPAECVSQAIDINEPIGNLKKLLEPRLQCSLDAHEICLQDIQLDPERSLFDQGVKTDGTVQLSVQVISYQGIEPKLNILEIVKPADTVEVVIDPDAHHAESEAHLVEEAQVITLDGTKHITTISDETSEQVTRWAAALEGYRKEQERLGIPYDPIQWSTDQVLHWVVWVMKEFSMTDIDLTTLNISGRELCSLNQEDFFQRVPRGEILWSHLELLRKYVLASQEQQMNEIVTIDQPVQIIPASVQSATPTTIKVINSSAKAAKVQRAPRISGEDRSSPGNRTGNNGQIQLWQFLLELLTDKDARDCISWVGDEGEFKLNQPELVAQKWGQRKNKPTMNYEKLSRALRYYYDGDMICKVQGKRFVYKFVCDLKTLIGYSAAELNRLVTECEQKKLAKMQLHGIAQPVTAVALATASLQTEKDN
Method in brief: as §1

ERG = target: T4, ERG (Homo sapiens, UniProt P11308 1-479); conditions: protein: recombinant; tags: N-terminal GST; dsDNA, one strand shown
T4 sequence: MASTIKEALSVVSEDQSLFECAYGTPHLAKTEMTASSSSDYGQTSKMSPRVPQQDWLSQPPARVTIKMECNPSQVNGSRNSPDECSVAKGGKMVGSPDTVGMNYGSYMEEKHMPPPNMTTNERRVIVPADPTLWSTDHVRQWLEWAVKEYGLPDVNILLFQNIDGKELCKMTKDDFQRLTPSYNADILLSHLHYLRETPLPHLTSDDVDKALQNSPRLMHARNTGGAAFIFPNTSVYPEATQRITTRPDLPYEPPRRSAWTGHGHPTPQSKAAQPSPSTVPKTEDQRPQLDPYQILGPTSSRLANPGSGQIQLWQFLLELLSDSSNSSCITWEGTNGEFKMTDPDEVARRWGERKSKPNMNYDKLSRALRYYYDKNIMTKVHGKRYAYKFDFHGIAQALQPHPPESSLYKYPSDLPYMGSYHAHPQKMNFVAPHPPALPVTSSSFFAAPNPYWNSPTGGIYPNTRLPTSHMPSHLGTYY
Method in brief: as §1

ELF1 = ELF1 (Homo sapiens, UniProt P32519 1-619); conditions: protein: recombinant; tags: N-terminal GST; dsDNA, one strand shown
Method in brief: as §1

EHF = target: T5, EHF (Homo sapiens, UniProt Q9NZC4 1-300); conditions: protein: recombinant; tags: N-terminal GST; dsDNA, one strand shown
T5 sequence: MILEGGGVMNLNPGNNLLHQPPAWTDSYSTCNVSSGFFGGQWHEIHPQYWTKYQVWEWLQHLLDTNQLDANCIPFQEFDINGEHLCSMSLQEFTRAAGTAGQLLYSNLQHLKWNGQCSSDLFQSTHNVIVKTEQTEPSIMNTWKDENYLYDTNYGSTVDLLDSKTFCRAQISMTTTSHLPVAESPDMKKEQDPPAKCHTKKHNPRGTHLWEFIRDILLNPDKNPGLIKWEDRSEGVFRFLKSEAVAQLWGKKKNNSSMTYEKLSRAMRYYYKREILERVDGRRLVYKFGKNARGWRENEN
Method in brief: as §1

SPI1 = SPI1 (Homo sapiens, UniProt P17947 1-270); conditions: protein: recombinant; tags: N-terminal GST; dsDNA, one strand shown
Method in brief: as §1

SPIB = SPIB (Homo sapiens, UniProt Q01892 1-262); conditions: protein: recombinant; tags: N-terminal GST; dsDNA, one strand shown
Method in brief: as §1

ELK3 = target: T6, ELK3 (Homo sapiens, UniProt P41970 1-407); conditions: protein: recombinant; tags: N-terminal GST; dsDNA, one strand shown
T6 sequence: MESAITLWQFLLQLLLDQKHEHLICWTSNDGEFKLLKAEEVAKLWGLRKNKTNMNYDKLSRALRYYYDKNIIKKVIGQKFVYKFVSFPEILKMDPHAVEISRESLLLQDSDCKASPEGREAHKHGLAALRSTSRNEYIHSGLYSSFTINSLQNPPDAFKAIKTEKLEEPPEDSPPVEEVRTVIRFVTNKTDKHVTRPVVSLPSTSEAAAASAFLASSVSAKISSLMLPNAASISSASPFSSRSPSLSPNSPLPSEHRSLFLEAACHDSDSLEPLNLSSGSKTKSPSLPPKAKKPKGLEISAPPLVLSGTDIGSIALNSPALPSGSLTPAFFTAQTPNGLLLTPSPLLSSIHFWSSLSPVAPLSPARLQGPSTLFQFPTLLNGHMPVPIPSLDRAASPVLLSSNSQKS
Method in brief: as §1

FEV = target: T7, FEV (Homo sapiens, UniProt Q99581 1-238); conditions: protein: recombinant; tags: N-terminal GST; dsDNA, one strand shown
T7 sequence: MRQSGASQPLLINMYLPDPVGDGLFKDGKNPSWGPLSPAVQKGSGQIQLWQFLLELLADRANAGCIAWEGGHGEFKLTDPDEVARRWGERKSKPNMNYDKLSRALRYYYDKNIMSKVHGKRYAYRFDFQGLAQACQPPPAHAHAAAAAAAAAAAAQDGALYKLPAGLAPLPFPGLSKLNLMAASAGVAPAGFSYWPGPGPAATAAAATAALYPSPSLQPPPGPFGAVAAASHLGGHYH
Method in brief: as §1

ETV5 = ETV5 (Homo sapiens, UniProt P41161 1-510); conditions: protein: recombinant; tags: N-terminal GST; dsDNA, one strand shown
Method in brief: as §1

HSF1 = HSF1 (Homo sapiens, UniProt Q00613 1-529); conditions: protein: recombinant; tags: N-terminal GST; chain copies: 3; dsDNA, one strand shown
Method in brief: as §1

SPIC = target: T8, SPIC (Homo sapiens, UniProt Q8N5J4 1-248); conditions: protein: recombinant; tags: N-terminal GST; dsDNA, one strand shown
T8 sequence: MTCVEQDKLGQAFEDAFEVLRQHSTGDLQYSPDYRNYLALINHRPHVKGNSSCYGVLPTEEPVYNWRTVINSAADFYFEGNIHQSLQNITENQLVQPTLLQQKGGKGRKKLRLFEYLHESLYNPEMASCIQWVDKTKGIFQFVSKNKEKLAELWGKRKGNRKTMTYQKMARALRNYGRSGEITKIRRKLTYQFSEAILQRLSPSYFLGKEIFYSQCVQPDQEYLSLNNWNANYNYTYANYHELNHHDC
Method in brief: as §1

ELF4 = ELF4 (Homo sapiens, UniProt Q99607 1-663); conditions: protein: recombinant; tags: N-terminal GST; dsDNA, one strand shown
Method in brief: as §1

ELK4 = target: T9, ELK4 (Homo sapiens, UniProt P28324-2 1-405); conditions: protein: recombinant; tags: N-terminal GST; dsDNA, one strand shown
T9 sequence: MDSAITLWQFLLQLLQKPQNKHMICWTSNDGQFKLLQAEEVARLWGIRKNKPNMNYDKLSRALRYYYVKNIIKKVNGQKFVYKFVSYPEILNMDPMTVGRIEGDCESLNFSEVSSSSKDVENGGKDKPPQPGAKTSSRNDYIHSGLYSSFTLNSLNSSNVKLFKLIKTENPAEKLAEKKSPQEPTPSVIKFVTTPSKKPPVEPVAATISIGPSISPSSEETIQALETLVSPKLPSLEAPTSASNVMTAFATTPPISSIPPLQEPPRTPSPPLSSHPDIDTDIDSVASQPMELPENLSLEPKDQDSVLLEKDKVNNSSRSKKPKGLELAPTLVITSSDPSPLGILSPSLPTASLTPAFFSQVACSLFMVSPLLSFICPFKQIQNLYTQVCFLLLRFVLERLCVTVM
Method in brief: as §1

ETV2 = target: T10, ETV2 (Homo sapiens, UniProt O00321 1-342); conditions: protein: recombinant; tags: N-terminal GST; dsDNA, one strand shown
T10 sequence: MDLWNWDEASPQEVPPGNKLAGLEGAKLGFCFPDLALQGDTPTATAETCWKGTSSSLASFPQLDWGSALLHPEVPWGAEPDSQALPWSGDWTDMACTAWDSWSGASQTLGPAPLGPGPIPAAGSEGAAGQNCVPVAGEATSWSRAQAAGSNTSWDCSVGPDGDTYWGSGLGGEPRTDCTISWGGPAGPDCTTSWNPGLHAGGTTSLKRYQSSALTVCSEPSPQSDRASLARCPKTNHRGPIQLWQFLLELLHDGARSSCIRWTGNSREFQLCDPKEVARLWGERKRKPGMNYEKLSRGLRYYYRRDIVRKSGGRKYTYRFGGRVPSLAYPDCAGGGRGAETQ
Method in brief: as §1

ELF3 = target: T11, ELF3 (Homo sapiens, UniProt P78545 1-371); conditions: protein: recombinant; tags: N-terminal GST; dsDNA, one strand shown
T11 sequence: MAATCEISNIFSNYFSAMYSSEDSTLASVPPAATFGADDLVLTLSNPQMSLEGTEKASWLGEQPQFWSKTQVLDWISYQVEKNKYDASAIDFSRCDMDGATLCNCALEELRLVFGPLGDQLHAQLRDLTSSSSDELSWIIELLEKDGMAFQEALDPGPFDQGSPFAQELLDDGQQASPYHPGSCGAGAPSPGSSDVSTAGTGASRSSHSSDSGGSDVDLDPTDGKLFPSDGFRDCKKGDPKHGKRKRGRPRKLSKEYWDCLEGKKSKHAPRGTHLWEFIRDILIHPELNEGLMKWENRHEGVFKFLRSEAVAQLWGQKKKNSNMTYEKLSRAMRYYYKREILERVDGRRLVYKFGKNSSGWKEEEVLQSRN
Method in brief: as §1

CRX = CRX (Homo sapiens, UniProt O43186 1-299); conditions: protein: recombinant; tags: N-terminal GST; dsDNA, one strand shown
Method in brief: as §1

ETV1 = ETV1 (Homo sapiens, UniProt P50549 1-477); conditions: protein: recombinant; tags: N-terminal GST; dsDNA, one strand shown
Method in brief: as §1

CRX, sequence (O43186 whole entry): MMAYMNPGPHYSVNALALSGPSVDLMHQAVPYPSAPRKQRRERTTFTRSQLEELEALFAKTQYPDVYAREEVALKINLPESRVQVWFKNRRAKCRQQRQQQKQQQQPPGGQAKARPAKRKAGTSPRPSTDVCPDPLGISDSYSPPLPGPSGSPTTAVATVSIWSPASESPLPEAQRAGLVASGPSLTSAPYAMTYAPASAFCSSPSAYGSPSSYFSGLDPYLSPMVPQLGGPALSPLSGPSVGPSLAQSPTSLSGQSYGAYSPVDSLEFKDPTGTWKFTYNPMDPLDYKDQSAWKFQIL
ETV1, sequence (P50549 whole entry): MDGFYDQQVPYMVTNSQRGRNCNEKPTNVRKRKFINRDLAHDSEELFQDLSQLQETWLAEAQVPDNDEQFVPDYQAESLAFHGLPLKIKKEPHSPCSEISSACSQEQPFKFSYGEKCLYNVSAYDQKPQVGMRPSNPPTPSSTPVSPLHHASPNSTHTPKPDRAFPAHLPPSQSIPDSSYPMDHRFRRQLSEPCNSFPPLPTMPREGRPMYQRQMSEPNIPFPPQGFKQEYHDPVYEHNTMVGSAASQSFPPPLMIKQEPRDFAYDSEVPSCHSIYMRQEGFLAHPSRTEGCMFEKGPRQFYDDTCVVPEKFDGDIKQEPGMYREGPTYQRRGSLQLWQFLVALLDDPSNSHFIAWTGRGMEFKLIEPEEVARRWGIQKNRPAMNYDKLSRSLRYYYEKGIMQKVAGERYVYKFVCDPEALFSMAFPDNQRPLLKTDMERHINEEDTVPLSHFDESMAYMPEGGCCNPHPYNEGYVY
ELF4, sequence (Q99607 whole entry): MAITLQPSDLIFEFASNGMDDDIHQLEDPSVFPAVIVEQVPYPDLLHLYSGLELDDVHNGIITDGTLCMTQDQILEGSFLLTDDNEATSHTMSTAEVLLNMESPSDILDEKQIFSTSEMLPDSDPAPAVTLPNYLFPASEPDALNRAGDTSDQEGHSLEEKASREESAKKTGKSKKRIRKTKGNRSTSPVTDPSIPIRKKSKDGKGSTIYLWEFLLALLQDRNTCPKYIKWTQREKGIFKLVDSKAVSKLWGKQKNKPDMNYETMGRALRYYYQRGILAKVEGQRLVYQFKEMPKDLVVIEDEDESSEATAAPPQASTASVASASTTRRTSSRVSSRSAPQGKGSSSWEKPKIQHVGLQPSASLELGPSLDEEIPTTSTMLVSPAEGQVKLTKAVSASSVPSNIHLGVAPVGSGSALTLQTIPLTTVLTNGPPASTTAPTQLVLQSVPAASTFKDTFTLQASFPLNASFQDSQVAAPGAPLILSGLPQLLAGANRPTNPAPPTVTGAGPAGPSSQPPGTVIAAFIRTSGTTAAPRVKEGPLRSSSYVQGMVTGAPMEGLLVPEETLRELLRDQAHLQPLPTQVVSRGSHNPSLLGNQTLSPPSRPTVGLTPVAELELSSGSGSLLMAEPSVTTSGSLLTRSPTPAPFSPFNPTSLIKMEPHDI
HSF1, sequence (Q00613 whole entry): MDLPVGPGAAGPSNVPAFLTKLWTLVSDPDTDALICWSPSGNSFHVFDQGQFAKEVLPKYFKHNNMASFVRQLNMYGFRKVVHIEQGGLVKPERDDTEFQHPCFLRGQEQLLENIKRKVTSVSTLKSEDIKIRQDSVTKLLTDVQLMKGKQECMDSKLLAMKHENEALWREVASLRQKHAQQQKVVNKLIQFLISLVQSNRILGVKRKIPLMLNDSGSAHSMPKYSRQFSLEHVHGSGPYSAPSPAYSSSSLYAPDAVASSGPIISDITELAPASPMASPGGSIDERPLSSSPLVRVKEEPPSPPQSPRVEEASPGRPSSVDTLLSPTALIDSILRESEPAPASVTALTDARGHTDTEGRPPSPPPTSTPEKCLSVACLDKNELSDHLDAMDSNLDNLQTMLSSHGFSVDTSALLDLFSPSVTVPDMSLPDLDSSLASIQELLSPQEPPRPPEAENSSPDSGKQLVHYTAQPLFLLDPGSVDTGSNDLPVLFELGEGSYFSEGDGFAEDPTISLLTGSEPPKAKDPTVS
ETV5, sequence (P41161 whole entry): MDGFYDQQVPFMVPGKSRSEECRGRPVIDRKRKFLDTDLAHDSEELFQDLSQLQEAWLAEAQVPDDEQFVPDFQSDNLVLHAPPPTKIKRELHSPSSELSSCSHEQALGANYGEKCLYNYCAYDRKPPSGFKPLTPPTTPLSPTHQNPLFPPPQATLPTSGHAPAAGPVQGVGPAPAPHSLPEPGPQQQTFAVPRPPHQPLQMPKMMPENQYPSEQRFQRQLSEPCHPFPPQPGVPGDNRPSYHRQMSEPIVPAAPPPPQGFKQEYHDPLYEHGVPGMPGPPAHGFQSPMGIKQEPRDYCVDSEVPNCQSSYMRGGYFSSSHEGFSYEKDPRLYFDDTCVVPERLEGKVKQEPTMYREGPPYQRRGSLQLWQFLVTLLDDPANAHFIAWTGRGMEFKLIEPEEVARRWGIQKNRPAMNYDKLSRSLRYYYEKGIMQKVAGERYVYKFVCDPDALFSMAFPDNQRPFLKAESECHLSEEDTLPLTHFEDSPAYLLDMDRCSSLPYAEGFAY
ELF1, sequence (P32519 whole entry): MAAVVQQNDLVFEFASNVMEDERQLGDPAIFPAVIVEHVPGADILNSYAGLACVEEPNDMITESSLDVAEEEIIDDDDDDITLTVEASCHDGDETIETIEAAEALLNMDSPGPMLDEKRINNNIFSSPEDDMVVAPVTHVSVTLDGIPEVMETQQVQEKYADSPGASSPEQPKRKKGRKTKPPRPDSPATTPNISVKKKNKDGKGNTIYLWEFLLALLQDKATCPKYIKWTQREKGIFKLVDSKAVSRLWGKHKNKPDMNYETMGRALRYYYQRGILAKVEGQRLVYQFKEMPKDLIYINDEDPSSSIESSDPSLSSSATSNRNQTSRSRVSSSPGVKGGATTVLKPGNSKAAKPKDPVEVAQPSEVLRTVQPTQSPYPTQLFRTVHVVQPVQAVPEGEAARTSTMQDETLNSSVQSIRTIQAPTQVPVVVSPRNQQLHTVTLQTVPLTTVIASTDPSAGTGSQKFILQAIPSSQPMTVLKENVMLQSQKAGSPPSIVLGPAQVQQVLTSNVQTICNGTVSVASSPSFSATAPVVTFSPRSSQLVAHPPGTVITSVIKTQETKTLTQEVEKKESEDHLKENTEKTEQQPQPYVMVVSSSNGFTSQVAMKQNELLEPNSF
SPIB, sequence (Q01892 whole entry): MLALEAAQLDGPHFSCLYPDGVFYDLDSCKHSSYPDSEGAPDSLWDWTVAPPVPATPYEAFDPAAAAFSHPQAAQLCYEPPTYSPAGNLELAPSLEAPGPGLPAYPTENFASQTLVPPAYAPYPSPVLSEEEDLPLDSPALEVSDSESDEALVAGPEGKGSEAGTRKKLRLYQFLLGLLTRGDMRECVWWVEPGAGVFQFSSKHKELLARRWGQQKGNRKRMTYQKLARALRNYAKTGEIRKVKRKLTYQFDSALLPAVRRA

## CACTTT
FLI1
  binding signal: 1.25 fold enrichment (6-mer frequency, TF over GST control)
ELK1
  binding signal: 1.33 fold enrichment (6-mer frequency, TF over GST control)
GABPA
  binding signal: 1.21 fold enrichment (6-mer frequency, TF over GST control)
ERG
  binding signal: 1.26 fold enrichment (6-mer frequency, TF over GST control)
ELF1
  binding signal: 1.35 fold enrichment (6-mer frequency, TF over GST control)
EHF
  binding signal: 1.36 fold enrichment (6-mer frequency, TF over GST control)
SPI1
  binding signal: 1.39 fold enrichment (6-mer frequency, TF over GST control)
SPIB
  binding signal: 1.37 fold enrichment (6-mer frequency, TF over GST control)
ELK3
  binding signal: 1.29 fold enrichment (6-mer frequency, TF over GST control)
FEV
  binding signal: 1.18 fold enrichment (6-mer frequency, TF over GST control)
ETV5
  binding signal: 1.38 fold enrichment (6-mer frequency, TF over GST control)
HSF1
  binding signal: 1.17 fold enrichment (6-mer frequency, TF over GST control)
SPIC
  binding signal: 1.29 fold enrichment (6-mer frequency, TF over GST control)
ELF4
  binding signal: 1.3 fold enrichment (6-mer frequency, TF over GST control)
ELK4
  binding signal: 1.34 fold enrichment (6-mer frequency, TF over GST control)
ETV2
  binding signal: 1.35 fold enrichment (6-mer frequency, TF over GST control)
ELF3
  binding signal: 1.28 fold enrichment (6-mer frequency, TF over GST control)
CRX
  binding signal: 1.14 fold enrichment (6-mer frequency, TF over GST control)
ETV1
  binding signal: 1.3 fold enrichment (6-mer frequency, TF over GST control)
